Assay outcomes from PubChem BioAssay.
Shown are actives, neighbours in structure and some others; about 2.9% of the full set was active somewhere.
PAFAH1B2 FP inh – inhibitors of human PAFAH1B2; 1.2% of 340,000 active; AID 492953; recombinant PAFAH1B2, FP-rhodamine activity probe, fluorescence polarization; inhibition, % at 3.39 µM; P68402;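 active means inhibition above the mean of all tested compounds plus 3 SD, cut at about 24% in these data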;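 further: 0% = enzyme with DMSO and 100% = wells lacking PAFAH1B2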
Target sequence (P68402 whole entry, looked up): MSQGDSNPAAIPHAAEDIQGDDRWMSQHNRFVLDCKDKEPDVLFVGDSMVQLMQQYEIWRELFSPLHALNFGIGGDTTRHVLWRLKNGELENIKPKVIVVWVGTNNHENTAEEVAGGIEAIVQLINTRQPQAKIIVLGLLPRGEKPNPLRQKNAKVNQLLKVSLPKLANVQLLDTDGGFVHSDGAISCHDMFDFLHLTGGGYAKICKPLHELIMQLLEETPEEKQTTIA
PAFAH2 inh – PAFAH2 (human) inhibition | Q99487 | recombinant PAFAH2, FP-rhodamine activity probe, fluorescence polarization | inhibition, % at 3.39 µM | 0.99% of 340,000 active | AID 492956;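 active means inhibition above the mean over all tested compounds plus 3 SD, cut at about 30% in these data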;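 further: inhibitors block probe labeling of enzyme so polarization drops; 0% = enzyme with DMSO and 100% = wells lacking PAFAH2 protein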
pPAFAH inh – pPAFAH (human) enzyme inhibition; recombinant pPAFAH, FP-rhodamine probe fluorescence polarization; inhibition, % at 3.39 µM; Q13093; 1.5% of 330,000 active;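 active means inhibition above the mean inhibition across the screen plus 3 SD, cut at about 25% in these data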;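 further: inhibitors block binding of the rhodamine activity-based probe so polarization drops; 0% = enzyme with DMSO and 100% = wells lacking pPAFAH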
LYPLA2 counter – blocks human lysophospholipase 2, a PME1 counter-screen; O95372; recombinant LYPLA2, FP-Rh probe fluorescence polarization; inhibition, % at 5.9 µM; 0.38% of 320,000 active; AID 2177;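 active means inhibition above the screen-wide mean plus 3 SD, limit set per campaign, cut at about 26% in these data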;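 further: 0% = LYPLA2 with DMSO and 100% = wells lacking LYPLA2 enzyme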
PAFAH1B3 FP inh – blocks human PAF acetylhydrolase 1B catalytic subunit 3; AID 492972; recombinant PAFAH1B3, FP-rhodamine probe, fluorescence polarization; inhibition, % at 3.39 µM; 0.28% of 340,000 active;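 active means inhibition above the screen-wide average of all tested compounds plus 3 SD, cut at about 25% in these data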;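 further: 0% = enzyme with DMSO only and 100% = wells lacking PAFAH1B3 protein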
LYPLA1 counter – counter-screen for PME1 inhibitors: inhibitors of human LYPLA1; recombinant LYPLA1, FP-Rh probe fluorescence polarization; inhibition, % at 5.9 µM; 0.16% of 320,000 active;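 active means inhibition above the mean of all tested compounds plus 3 SD, set per campaign, cut at about 14% in these data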;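 further: inhibitors block serine hydrolase probe labeling of LYPLA1 so polarization falls; 0% = enzyme with DMSO and 100% = wells lacking LYPLA1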
Target sequence (O75608 whole entry, looked up): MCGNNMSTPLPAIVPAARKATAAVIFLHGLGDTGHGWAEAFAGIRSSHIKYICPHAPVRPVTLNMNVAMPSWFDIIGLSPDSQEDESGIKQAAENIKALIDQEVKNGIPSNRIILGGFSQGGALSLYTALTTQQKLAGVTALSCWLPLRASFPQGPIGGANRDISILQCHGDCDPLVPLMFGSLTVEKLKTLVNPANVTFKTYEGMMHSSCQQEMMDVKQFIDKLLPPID
LYPLA2 conf – LYPLA2 (human) inhibition, confirmation counter-screen; recombinant LYPLA2, FP-Rh probe fluorescence polarization; shares compounds with LYPLA2 counter; inhibition, % at 5.9 µM; 72% of 1,100 active;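 active means mean inhibition across replicates above the hit cutoff set in the primary screen, cut at about 26% in these data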;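 further: blocked labeling of the enzyme by serine hydrolase FP-Rh probe lowers polarization; 0% = enzyme with DMSO and 100% = wells lacking LYPLA2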
LYPLA2 gel ABPP – LYPLA2 (human) inhibition, late stage results | AID 652029 | rhLYPLA2 in mouse brain proteome, gel ABPP FP-Rh | inhibition, % at 20 µM | shares compounds with LYPLA2 counter | 30% of 150 active;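 active means inhibition of LYPLA2 enzyme probe labeling above about 50%, limit read from the data; inactive means inhibition below that limit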;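 further: loss of FP-Rh probe labeling of the LYPLA2 gel band measured as band density; 0% = DMSO only control band and 100% = blank gel background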
The depositor's hits bear a star; / = no result given.

SMILES	PAFAH1B2 FP inh	PAFAH2 inh	pPAFAH inh	LYPLA2 counter	PAFAH1B3 FP inh	LYPLA1 counter	LYPLA2 conf	others
O=C(Oc1ccc(Cl)cc1)c1ccc(N2CCOCC2)c([N+](=O)[O-])c1	4	7	6	33*	9	4	28*
Cc1cc(C(F)F)n2nc(C(=O)NCc3ccccc3F)nc2n1	0	1	2	1	3	-1	/
COc1ccc(C(=O)CCC(=O)N2CCN(c3ccc([N+](=O)[O-])cc3)CC2)cc1	2	-1	2	29*	-1	0	19
COc1ccc(NC(=O)N2CCN(c3ccc([N+](=O)[O-])cc3)CC2)cc1	4	-4	6	6	-1	1	/
O=C1C(SCCO)=C(SCCO)C(=O)c2ccccc21	46*	50*	4	31*	47*	3	55*
O=C(COC(=O)c1ccc(O)cc1)c1ccc(S(=O)(=O)N2CCCCC2)cc1	0	-1	9	44*	7	4	35*
COc1ccc(-c2cc(C(=O)N(C)Cc3ccc(F)cc3)c3ccccc3n2)cc1OC	0	-1	-2	-6	-1	-6	/
CCOC(=O)CSc1nnc(CSc2nc3sc4c(c3c(=O)[nH]2)CCC4)n1-c1ccccc1	3	1	8	57*	3	6	51*
CCOC(=O)N1CCN(c2cccc(C)c2C)CC1	-2	-4	3	-2	4	-5	/
Cc1cccc(N2C(=O)CC(N3CCN(c4cccc(C(F)(F)F)c4)CC3)C2=O)c1 (stereo unspecified)	7	4	4	46*	7	14	40*
Cc1sc2ncnc(OCC(=O)c3ccc(S(=O)(=O)N4CCCC4)cc3)c2c1C	4	-3	-5	28*	1	-8	15
CC1(C)NC(C)(C)C(O)(C(N)=O)C1=O (stereo unspecified)	7	0	3	27*	5	2	18
COc1ccccc1NC1=NCC(=O)N1Cc1ccccc1	1	-8	-1	2	1	3	/
O=C(COC(=O)c1ccc(Br)o1)NCc1cccs1	4	17	12	1	6	0	/
COc1cccc(-c2cc(C(=O)N3CCN(Cc4ccc5c(c4)OCO5)CC3)on2)c1	3	4	4	30*	1	0	29*
O=C(N/N=C/c1cccs1)c1cc(-c2ccc(Cl)s2)[nH]n1	-4	-8	-13	-21	-14	-12	/
S=c1[nH]c2cnc(Cl)nc2[nH]1	5	6	/	/	-3	/	/
COc1ccc(N2CCN(C(=O)COC(=O)c3ccc(-n4nc(C)cc4C)cc3)CC2)cc1	-6	-2	10	43*	3	7	40*
O=C(CCN1C(=O)c2ccccc2C1=O)Nc1ccc(F)cc1F	4	3	3	-2	2	0	/
COc1ccc(-c2ccc(=O)n(Cc3ccc([N+](=O)[O-])cc3)n2)cc1	1	0	-4	29*	-3	-3	30*
O=C(Cc1ccccc1)c1c[nH]c(C(=O)NCc2ccncc2)c1	3	7	-6	-5	6	-1	/
COc1ccc(/C=C2\SC(=O)N(CC(=O)Nc3cccnc3)C2=O)cc1OC	1	11	2	35*	8	0	26*
CCCOc1ccc(C(=O)Nc2ccc(S(=O)(=O)N3C[C@@H]4C[C@@H](C3)c3cccc(=O)n3C4)cc2)cc1	4	6	7	-2	5	-5	/
CC(=O)Nc1ccc(NCc2cccs2)cc1	6	-7	-1	4	1	3	/
N#Cc1ccc(COC(=O)c2cnc3ccccc3n2)cc1	8	8	2	27*	5	2	27*
SMILES	PAFAH1B2 FP inh	PAFAH2 inh	pPAFAH inh	LYPLA2 counter	PAFAH1B3 FP inh	LYPLA1 counter	LYPLA2 conf	others
O=[N+]([O-])c1ccc([N+](=O)[O-])c(Nc2ccc(N3CCOCC3)cc2)c1	2	3	4	13	13	2	/
c1ccc(CSc2nnc(-c3ccco3)o2)cc1	5	5	-3	-5	2	-1	/
CC12CCC(=O)N1C(C(=O)NNC(=O)c1cccc(Cl)c1)CS2 (stereo unspecified)	0	9	3	35*	6	0	6
O=C(O/N=C\c1ccc(N2CCOCC2)c([N+](=O)[O-])c1)c1ccccc1Cl	1	-1	2	41*	-2	0	43*
Cc1ccc(C(=O)N2CC(=O)Nc3ccc(F)cc3C2c2ccccc2)cc1[N+](=O)[O-] (stereo unspecified)	-5	6	7	34*	9	-3	34*
Cc1cc(=O)oc2c(C)c(OCC(=O)N3CCN(c4cccc(Cl)c4)CC3)ccc12	3	-1	12	30*	3	3	34*
CN(C)C=Nc1nonc1-c1ccccc1	-2	-2	1	-2	2	-1	/
COc1ccc(OC)c(-n2c(-c3cccc(C)c3)n[nH]c2=S)c1	4	5	-3	-1	2	1	/
CCCOc1ccc(-c2csc3ncn(Cc4ccc(C(=O)O)cc4)c(=O)c23)cc1	3	-2	9	30*	4	-5	33*
COc1ccc(NC(=O)COC(=O)C2C3CC4OC(=O)C2C4C3)cc1 (stereo unspecified)	0	30	9	11	-3	7	/
Cc1ccc(N=C2NC(=O)CC(C(=O)Nc3ccc4c(c3)OCO4)S2)cc1 (stereo unspecified)	5	8	11	28*	1	3	13
COc1ccc(C(=O)NC(=S)Nc2cccc3ncccc23)cc1[N+](=O)[O-]	4	2	7	48*	2	6	51*	LYPLA2 gel ABPP=38
Cc1ccc(C)c(NS(=O)(=O)c2ccc3[nH]c(=O)[nH]c3c2)c1	2	-9	11	-4	5	-4	/
O=C(COC(=O)CC1CC2CCC1C2)Nc1c(F)cccc1F (stereo unspecified)	3	22	24	2	0	0	/
COc1ccc(S(=O)(=O)NCc2ccc(C(=O)N3CCc4ccccc4C3)cc2)cc1	4	3	5	48*	1	4	57*	LYPLA2 gel ABPP=28
